SMN2 splice enh – enhancers of SMN2 splice variant expression; HEK293 SMN2-luciferase splicing reporter, luminescence, 30-36 h; Potency, µM (titrated, usually from 46.1 µM), without a hit: at the highest dose activity change, positive = activation, hits mostly activators; 2.8% of 210,000 active; AID 1458; note: % of control where 0% means no effect; nearly all actives have a fitted effect of over 55% in size
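qHTS luciferase splicing reporter: luminescence rises when SMN2 exon 7 is included in transfected HEK293 cells. Compound exposure lasted 30-36 h at 37C, with 4.5 mM final sodium butyrate as control, followed by a ONE-Glo read.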
ELG1 genotox – inducers of genotoxicity in HEK293T ELG1-luciferase cells | HEK293T ELG1-luciferase reporter, luminescence, 16 h | Potency, µM (series often up to 46 µM), for inactives: at the highest dose activity change, positive = activation, usual class: activators | 1.3% of 330,000 active | AID 504466; note: % of control where 0% means no effect; nearly all actives have a fitted effect of over 60% in size
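Luminescence read-out: rising ELG1-luciferase signal, reflecting elevated ELG1 protein under genetic stress, flags genotoxic compounds. Cells were treated for 16 hr at 37 °C before ONE-Glo detection.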
KinaseGlo FLuc – counter-screen: inhibitors of Kinase-Glo firefly luciferase. AID 1379. Kinase-Glo luciferase, ATP luminescence, 8 min. 0.28% of 200,000 active. Potency, µM (top dose mostly 38.3 µM), for inactives: at the highest dose activity change, negative = inhibition, hits mostly inhibitors. Q27757; note: % is set by controls: 0 for no effect and ±100 for the full control effect; nearly all actives have a fitted effect of over 60% in size
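Compounds were added to a substrate mix at pH 7.2 (50 mM imidazole, 10 uM ATP, within the enzyme's linear range), followed by Kinase-Glo detection reagent; luminescence was measured after 8 minutes at ambient temperature.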
FLuc modulator – firefly luciferase modulation, counter-screen for miR-21 project; purified FLuc, Km substrates, luminescence inhibition; Potency, µM (titrated, usually from 57.5 µM), without a hit: at the top dose activity change, negative = inhibition, actives largely listed as inhibitors; P08659; 6.9% of 360,000 active;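 note: plate controls were vehicle for no effect and reference inhibitor for full effect; nearly all actives have a fitted effect of over 55% in size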
Target sequence (P08659 whole entry, looked up): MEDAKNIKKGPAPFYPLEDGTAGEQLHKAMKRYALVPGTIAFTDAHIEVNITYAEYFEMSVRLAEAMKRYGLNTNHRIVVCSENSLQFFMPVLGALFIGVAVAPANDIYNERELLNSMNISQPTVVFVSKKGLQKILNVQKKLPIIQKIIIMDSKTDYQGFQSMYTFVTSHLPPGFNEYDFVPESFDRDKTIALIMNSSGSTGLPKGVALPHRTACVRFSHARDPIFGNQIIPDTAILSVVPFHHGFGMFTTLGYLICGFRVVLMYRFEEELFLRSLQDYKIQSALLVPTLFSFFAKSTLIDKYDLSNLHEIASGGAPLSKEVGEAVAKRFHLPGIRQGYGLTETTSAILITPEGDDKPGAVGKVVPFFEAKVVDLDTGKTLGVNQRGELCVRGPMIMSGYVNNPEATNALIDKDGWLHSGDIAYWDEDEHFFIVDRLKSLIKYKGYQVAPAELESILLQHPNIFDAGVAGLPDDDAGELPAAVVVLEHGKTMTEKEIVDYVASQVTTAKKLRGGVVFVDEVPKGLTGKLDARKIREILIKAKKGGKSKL
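Purified P. pyralis luciferase (10nM final) with 10uM D-luciferin and 10uM ATP (Km levels) in 50mM Tris acetate pH 7.5, 10mM Mg acetate, 0.01% Tween-20, 0.05% BSA; qHTS 6-point titration, ~60 µM downward; luminescence read.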
Rab9 prom act – Rab9 promoter activation | Huh7 Rab9 promoter-luciferase reporter, luminescence, 24 h | Potency, µM (series often up to 9.22 µM), without a hit: top-dose activation, negative = inhibition, hits mostly activators | 2.8% of 320,000 active; note: % of control where 0% means no effect; nearly all actives have a fitted effect of over 60% in size
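Cells were plated at 1500 per well in reduced-serum medium with 10% FBS and left 2 h. Compound in DMSO was then added for 24 h at 37 °C. Reporter signal was read by luminescence after 10 min with luciferase detection reagent.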
NPC1 prom act – activators of NPC1 promoter. Huh7 NPC1 promoter luciferase reporter, 24 h. Potency, µM (titrated, usually from 9.22 µM), inactives show at the top dose activation, hits mostly activators. 2.4% of 320,000 active. AID 485313; note: % of control where 0% means no effect; nearly all actives have a fitted effect of over 60% in size
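Luciferase expression driven by the NPC1 promoter was measured in stably transfected Huh7 cells after a 24 h compound incubation, using a luciferase reagent and a luminescence read.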
An asterisk follows results filed as active; ? = inconclusive; nt = not tested or not shown; [ ] = remark or other dose. Most compounds without a hit are left out; they make up all but 7.4% or so of the library. Calls come from the whole dose curve; as a rule, active = well fitted curve in the direction sought with a large enough effect; inconclusive = small, poorly fitted or top-dose-only effect, or another doubt; inactive = no such curve, though single readings can be large; an effect the other way counts as inactive or inconclusive. Potency is the fitted concentration of half-maximal effect.

SMILES	SMN2 splice enh	ELG1 genotox	KinaseGlo FLuc	FLuc modulator	Rab9 prom act	NPC1 prom act
O=C(O)CCCCCn1c(O)c(C=C2N=c3ccccc3=N2)sc1=S	-4.3%	-1.1%	0.2%	9.53µM*	-3.3%	0.1%
CCN(CC)C(=O)CSc1ncnc2c1nnn2-c1ccc(F)cc1	-9.9%	2.5%	0.0%	13.5µM*	-2.5%	-1.1%
COc1ccc2nc(NC(=S)NC(=O)c3ccco3)sc2c1	7.94µM*	?	-2.8%	0.675µM*	1µM*	3.16µM*
COc1ccccc1CNc1nc2c(S(=O)(=O)c3ccccc3)nnn2c2ccc(Cl)cc12	0.1%	nt	nt	-0.5%	nt	nt
COc1cccc(NC(=O)c2cccc(S(=O)(=O)N3CCN(Cc4ccccc4)CC3)c2)c1	nt	-12.4%	nt	6.2%	-1.6%	4.1%
O=C(CN1C(=O)S/C(=C\C=C\c2ccccc2)C1=O)N1CCCCC1	nt	7.6%	nt	?	9.0%	-5.0%
COc1ccccc1CNC(=O)CN1C(=O)CSc2ccc(S(=O)(=O)N(C)C)cc21	nt	nt	nt	1.0%	nt	nt
CCCn1c(O)c(C=Nc2ccccc2)sc1=S	nt	?	0.1%	21.3µM*	?	13.5%
Cc1nn(-c2ccccc2)c(N)c1N=Nc1ccc2ccccc2c1	12.6µM*	?	1.0%	10.7µM*	3.55µM*	?
CCc1ccccc1OCC(=O)Nc1cc(S(=O)(=O)N(CC)CC)ccc1N1CCOCC1	nt	4.4%	nt	6.9%	1.4%	-1.9%
O=C(c1cccc(S(=O)(=O)N2CCCc3ccccc32)c1)N1CCN(c2ccccc2)CC1	nt	-7.0%	nt	nt	nt	nt
CC1CCN(CCCNC(=O)C2CCC(CNS(=O)(=O)c3ccccc3)CC2)CC1 (stereo not drawn)	nt	1.7%	nt	2.5%	0.3%	-1.6%
COc1ccc2nc(NC(=O)CSC3=NCCS3)sc2c1	-7.1%	-0.7%	-3.0%	16.9µM*	?	?
O=C(NC1CCCCCC1)c1ccc(N2CCCC2=O)cc1	12.6µM*	9.2µM*	-6.5%	13.5µM*	3.16µM*	3.98µM*
FC(F)Oc1ccc(N=C2SCC3CCCCN23)cc1 (stereo not drawn)	nt	?	nt	12µM*	3.55µM*	2µM*
Cc1cc(C(=O)CS(=O)(=O)c2ccccc2)cc(C)c1O	nt	?	nt	?	26.1%	28.0%
CCOC(=O)c1ccc(NC(=O)c2cn(-c3ccccc3)nc2-c2ccc(OC)c(OC)c2)cc1	10.0%	nt	nt	-0.8%	nt	nt
CCOc1ccc(NS(=O)(=O)c2cc(NC(=O)c3ccc(C)cc3)ccc2Cl)cc1	-68.0%	-4.9%	7.0%	13.5µM*	-26.7%	-29.3%
O=C(Nc1cccc(C(F)(F)F)c1)Nc1cccs1	5.2%	nt	nt	12µM*	nt	nt
CC1Oc2ccccc2C=C1/C=C1/SC(N2CCOCC2)=NC1=O (stereo not drawn)	21.3%	11.5%	0.4%	21.3µM*	?	20.0%
Cc1ccc(C(=O)Nc2ccc(Cl)c(-c3nc4ncccc4o3)c2)c(C)c1	?	nt	nt	2.69µM*	nt	nt
Nc1nc(-c2ccc3c(c2)CCCC3)c(CC(=O)O)s1	nt	-0.7%	nt	23.9µM*	4.1%	-0.7%
O=C(NCCc1ccc(Cl)cc1)c1cc2ccccn2n1	nt	2.6%	nt	-18.3%	17.3%	2.9%
Cc1cc(C)cc(NC(=O)Nc2ccc3nc(N4CCN(C)CC4)cc(C)c3c2)c1	nt	nt	nt	-19.7%	nt	nt
Cc1ccn2c(=O)nc(SCC(=O)c3ccccc3)nc2c1	nt	?	nt	15.1µM*	?	?
SMILES	SMN2 splice enh	ELG1 genotox	KinaseGlo FLuc	FLuc modulator	Rab9 prom act	NPC1 prom act
Cc1cc(N2CCN(C(=O)c3ccco3)CC2)n2ncnc2n1	6.9%	3.4%	1.2%	-1.5%	0.9%	-1.9%
Cc1ccc(NC(=O)c2ncn(-c3ccccc3)n2)cc1Cl	29.8%	nt	nt	?	nt	nt
CC(C)OC(=O)c1ccc(COC(=O)c2cccc(-c3nnc(-c4ccccc4)o3)c2)cc1	5.01µM*	?	-3.0%	?	2.51µM*	2.24µM*
CCN(CC)C(=O)[C@H]1CC(CC(=O)NCc2ccc(OC)c(OC)c2)C(=O)N2CCc3c([nH]c4ccc(OC)cc34)[C@]12C (stereo partly drawn)	nt	0.3%	nt	nt	nt	nt
COc1cc(OC)cc(C(=O)NCC(=O)OCC(=O)c2cc(C)n(Cc3ccco3)c2C)c1	-6.3%	0.1%	-4.0%	26.9µM*	-2.0%	-3.3%
CCc1c(C(=O)Nc2ccc(C)c(C)c2)[nH]c(C)c1C(C)=O	nt	?	nt	15.1µM*	3.16µM*	?
COc1ccccc1CNC(=O)c1ccc2c(=O)n3c(nc2c1)CCCCC3	nt	-8.9%	nt	2.2%	-0.2%	2.1%
CN(C(=O)COC(=O)c1ccccc1NCCO)C1CCS(=O)(=O)C1 (stereo not drawn)	nt	3.4%	nt	-1.8%	14.0%	0.2%
CCOC(=O)c1ccc(NC(=O)Cn2ncc3c(C)n(Cc4ccccc4F)c(C)c3c2=O)cc1	-7.1%	nt	nt	-13.8%	nt	nt
O=C(O)c1ccc(/C=C2\SC(=S)N(Nc3ccccc3)C2=O)cc1	nt	8.7%	nt	?	0.5%	-3.4%
COc1ccc(-c2nc(Cn3c(SCc4ccc(F)cc4)nc4cccnc43)c(C)o2)cc1	nt	nt	nt	10.7µM*	nt	nt
O=C(CCNC(=O)c1ccco1)Nc1nc2ccccc2s1	nt	8.7%	nt	?	?	25.6%
CCCOc1ccc(C2c3c(oc4ccccc4c3=O)C(=O)N2c2nnc(C(C)C)s2)cc1 (stereo not drawn)	10.6%	nt	nt	-13.4%	nt	nt
O=C(Nc1ccc2nn(-c3ccccc3)nc2c1)c1ccco1	3.98µM*	?	0.3%	?	3.55µM*	2.82µM*
O=c1c2ccccc2nnn1CSc1nnc2sc3ccccc3n12	2.24µM*	?	-27.5%	1.9µM*	0.316µM*	0.398µM*
Cc1ccc(NC(=O)/C=C/c2ccc3c(c2)OCO3)nc1	2.82µM*	?	-1.7%	2.13µM*	2.51µM*	2.51µM*
C/C(=N/NC(=O)c1ccc2c(c1)OCO2)c1cccc(NC(=O)C(C)(C)C)c1	19.3%	5.3%	3.7%	16.9µM*	2.8%	-6.7%
CCc1nc(-c2ccccc2O)n(-c2ccccc2)n1	-15.8%	-0.1%	2.2%	0.1%	-7.7%	-2.6%
CC(=O)Oc1cccc(-c2nc3ccccc3c(=O)o2)c1	nt	1.3%	-3.8%	19µM*	-0.3%	-0.7%
CCc1ccc(NC(=O)c2ccc3c(=O)n4c(nc3c2)CCCCC4)cc1	nt	-7.5%	nt	16.9µM*	-0.4%	19.4%
COc1cccc(C(=O)NNC(=S)NC2CCCCC2)c1	?	10.8%	-0.8%	?	2.24µM*	?
CN(C)c1ccc(/C=C/c2noc(-c3ccccc3O)n2)cc1	-24.4%	nt	nt	0.675µM*	nt	nt
COc1cc(C2NC(=S)NC(C)=C2C(=O)Nc2cc(C)cc(C)c2)ccc1O (stereo not drawn)	nt	0.7%	nt	-1.6%	-2.9%	2.0%
Cc1ccc(S(=O)(=O)N2[C@@H](c3ccc(F)cc3)C(C(=O)O)=CC[C@H]2c2cccs2)cc1	nt	1.0%	nt	-0.3%	-6.0%	0.5%
CN(C)c1cccc(/C=C(\C#N)c2ccccc2)c1	nt	4.11µM*	nt	1.2µM*	0.501µM*	?

Assay outcomes (PubChem)
